# Values without a mark were called inactive. Results filed as inconclusive are left out. Where a call stands in place of a potency, no number is given. Calls of active or inactive are those of the source. Unless noted, calls come from the whole dose curve; as a rule, active = well fitted curve in the direction sought with a large enough effect; inconclusive = small, poorly fitted or top-dose-only effect, or another doubt; inactive = no such curve, though single readings can be large; an effect the other way counts as inactive or inconclusive.
# Tests used:
# [1] = target: Rap guanine nucleotide exchange factor 3 (Homo sapiens) (UniProt O95398); test: Confirmatory qHTS for antagonist of cAMP-regulated guanine nucleotide exchange factor 3 (EPAC1) (AID 1645880); conditions: EPAC1 Rap1B-BODIPY-GDP exchange, fluorescence; activity, negative = inhibition: at 115 µM (top of the series); note: nearly all actives have a fitted effect of over 55% in size; note: potency is the fitted concentration of half-maximal effect
# Procedure, shortened: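 Nucleotide exchange uses 100 nM EPAC1, 250 nM RAP1B-BODIPY-GDP and 50 uM GDP, with compounds in a concentration-titration series. After 5 min at room temperature, fluorescence (480 nm ex/540 nm em) is read every 5 min for 30 min. Data are normalized to control ATA and DMSO.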
# [2] = target: Rap guanine nucleotide exchange factor 4 (Homo sapiens) (UniProt Q8WZA2); test: Confirmatory qHTS for agonist of cAMP-regulated guanine nucleotide exchange factor 4 (EPAC2) (AID 1645884); conditions: EPAC2 GEF activity, Rap1B-BODIPY-GDP fluorescence; series mostly up to 154 µM;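 note: nucleotide exchange releases bodipy-GDP from Rap1 and this lowers its fluorescence; nearly all actives have a fitted effect of over 65% in size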; note: potency is the fitted concentration of half-maximal effect
# [3] = target: Rap guanine nucleotide exchange factor 4 (Homo sapiens) (UniProt Q8WZA2); test: Confirmatory qHTS for antagonist of cAMP-regulated guanine nucleotide exchange factor 4 (EPAC2) (AID 1645885); conditions: EPAC2 Rap1B-BODIPY-GDP exchange fluorescence, biochemical; series mostly up to 12.7 µM; note: nearly all actives have a fitted effect of over 25% in size; note: potency is the fitted concentration of half-maximal effect
# [4] = target: Rap guanine nucleotide exchange factor 3 (Homo sapiens) (UniProt O95398); test: Counterscreen qHTS for antagonist of cAMP-regulated guanine nucleotide exchange factor 3 (EPAC1) (AID 1645888); conditions: Rap1B-BODIPY-GDP nucleotide exchange, fluorescence; series mostly up to 154 µM;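 note: fluorescence loss as bound BODIPY-GDP is released from Rap1B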
# Procedure, shortened: (§1)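 Rap1B–BODIPY-GDP (250 nM) with 50 uM GDP; compounds pin-transferred to 9.74 nM–152 uM final (activator) or from 7.32 nM upwards (inhibitor). Fluorescence Ex/Em 480/540 nm read at 5 and 30 min, then after adding cAMP or buffer, at room temperature.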
# [5] = target: Rap guanine nucleotide exchange factor 3 (Homo sapiens) (UniProt O95398); test: Counterscreen qHTS for agonist of cAMP-regulated guanine nucleotide exchange factor 3 (EPAC1) (AID 1645889); conditions: EPAC1 Rap1B-BODIPY-GDP exchange, fluorescence; series mostly up to 154 µM; note: nearly all actives have a fitted effect of over 40% in size; note: potency is the fitted concentration of half-maximal effect
# Procedure, shortened: as §1
# [6] = target: Tumor susceptibility gene 101 protein (Homo sapiens) (UniProt Q99816); test: qHTS Assay for Iinhibitors of HIV-1 Budding by Blocking the Interaction of PTAP/TSG101: Hit Validation (AID 651600); conditions: PTAP peptide/TSG101 UEV interaction, biochemical assay; series mostly up to 57.5 µM; note: potency is the fitted concentration of half-maximal effect; nearly all actives have a fitted effect of over 70% in size
# Procedure, shortened: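 Fluorescence polarization binding assay: Tsg101 binding domain (10 uM) mixed with compounds and FITC-labeled PTAP peptide (50 nM) in HEPES pH 7.5, 0.15 M NaCl, 0.01% Tween 20, EDTA, TCEP; 20 min at r.t.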
# [7] = AP1 Signaling Pathway (AID 357; active = well fitted curve in either direction with a large enough effect, not every such curve was filed as active;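 note: ME-180 reporter cells stimulated with EGF at its EC50 level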); conditions: ME-180 AP-1-bla reporter, EGF-induced, beta-lactamase ratio, 5 h; at 7.69 µM (top of the series) unless noted
# Procedure, shortened: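 Titration-series screen for positive or negative modulators of EC50 EGF-induced signaling in ME-180 cells carrying an AP-1-driven beta-lactamase reporter. After 5 hours at 37 degrees Celsius, CCF4 460nm/530nm emission ratio gave %Activity; AC50 values derived.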
# [8] = target: Glucocorticoid receptor (Homo sapiens) (UniProt P04150); test: GR-GFP Redistribution (AID 450;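 active = compounds whose dose series gives a full or clear partial fitted curve of increased nuclear translocation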; note: potency is the fitted concentration of half-maximal effect); conditions: U2OS GR-GFP nuclear translocation, laser cytometry, 2 h
# [9] = qHTS Assay for Identification of Small Molecule Agonists for Hypoxia Response Element Signaling Pathway (AID 914; active = well fitted activation curve with a large enough effect in the signal ratio, with a control signal flat, not every such curve was filed as active; the % refers to the signal ratio; note: potency is the fitted concentration of half-maximal effect); conditions: ME-180 (cervical carcinoma) HRE-bla reporter, beta-lactamase ratio, CoCl2, 17 h; activation: hits give high values
# Procedure, shortened: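 Reporter activity (beta-lactamase, CCF4 460nm/530nm ratio) in HRE-bla ME-180 cells is recorded after 17 h compound exposure with EC50 CoCl2 at 37 degrees Celsius. AC50 values come from titration data.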
# Sequence of Rap guanine nucleotide exchange factor 4 (Homo sapiens) (Q8WZA2 whole entry, looked up): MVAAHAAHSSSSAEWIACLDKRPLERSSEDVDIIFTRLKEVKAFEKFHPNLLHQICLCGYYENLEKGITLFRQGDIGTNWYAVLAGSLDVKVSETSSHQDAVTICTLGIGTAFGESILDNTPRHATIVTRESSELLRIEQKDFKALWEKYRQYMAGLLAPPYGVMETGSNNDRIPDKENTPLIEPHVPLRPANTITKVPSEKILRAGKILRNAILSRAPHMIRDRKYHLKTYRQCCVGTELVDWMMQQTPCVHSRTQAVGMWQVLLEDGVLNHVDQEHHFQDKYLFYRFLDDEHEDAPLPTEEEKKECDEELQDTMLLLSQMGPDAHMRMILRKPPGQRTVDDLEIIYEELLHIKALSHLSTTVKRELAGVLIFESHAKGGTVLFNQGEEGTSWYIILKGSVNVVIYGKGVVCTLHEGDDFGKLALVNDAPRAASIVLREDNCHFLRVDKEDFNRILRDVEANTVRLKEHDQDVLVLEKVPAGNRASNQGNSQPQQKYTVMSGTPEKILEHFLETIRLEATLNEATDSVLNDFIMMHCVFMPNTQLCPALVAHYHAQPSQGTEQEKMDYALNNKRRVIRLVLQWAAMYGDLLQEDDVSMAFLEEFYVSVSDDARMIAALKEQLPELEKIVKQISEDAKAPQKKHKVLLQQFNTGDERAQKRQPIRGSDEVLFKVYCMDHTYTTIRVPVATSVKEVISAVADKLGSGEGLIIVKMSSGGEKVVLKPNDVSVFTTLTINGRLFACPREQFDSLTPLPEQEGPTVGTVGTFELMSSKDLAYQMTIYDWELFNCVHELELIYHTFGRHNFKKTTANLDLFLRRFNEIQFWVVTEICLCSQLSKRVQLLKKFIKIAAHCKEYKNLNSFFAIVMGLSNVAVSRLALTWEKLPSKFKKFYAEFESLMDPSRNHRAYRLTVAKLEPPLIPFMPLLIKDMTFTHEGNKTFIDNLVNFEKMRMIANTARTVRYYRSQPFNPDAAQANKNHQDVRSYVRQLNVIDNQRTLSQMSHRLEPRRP
# Sequence of Tumor susceptibility gene 101 protein (Homo sapiens) (Q99816 whole entry, looked up, the tested form may be a part): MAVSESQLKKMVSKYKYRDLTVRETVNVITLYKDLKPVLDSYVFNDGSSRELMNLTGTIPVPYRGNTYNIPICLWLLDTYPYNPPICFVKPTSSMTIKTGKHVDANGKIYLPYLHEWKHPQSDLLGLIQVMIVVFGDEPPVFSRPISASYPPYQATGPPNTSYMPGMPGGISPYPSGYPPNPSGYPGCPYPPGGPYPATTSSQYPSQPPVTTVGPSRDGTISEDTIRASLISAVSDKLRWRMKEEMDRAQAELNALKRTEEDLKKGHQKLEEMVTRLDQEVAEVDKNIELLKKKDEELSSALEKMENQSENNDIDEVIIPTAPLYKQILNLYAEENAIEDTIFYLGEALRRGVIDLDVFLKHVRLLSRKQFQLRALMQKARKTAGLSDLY
# Sequence of Rap guanine nucleotide exchange factor 3 (Homo sapiens) (O95398 whole entry, looked up): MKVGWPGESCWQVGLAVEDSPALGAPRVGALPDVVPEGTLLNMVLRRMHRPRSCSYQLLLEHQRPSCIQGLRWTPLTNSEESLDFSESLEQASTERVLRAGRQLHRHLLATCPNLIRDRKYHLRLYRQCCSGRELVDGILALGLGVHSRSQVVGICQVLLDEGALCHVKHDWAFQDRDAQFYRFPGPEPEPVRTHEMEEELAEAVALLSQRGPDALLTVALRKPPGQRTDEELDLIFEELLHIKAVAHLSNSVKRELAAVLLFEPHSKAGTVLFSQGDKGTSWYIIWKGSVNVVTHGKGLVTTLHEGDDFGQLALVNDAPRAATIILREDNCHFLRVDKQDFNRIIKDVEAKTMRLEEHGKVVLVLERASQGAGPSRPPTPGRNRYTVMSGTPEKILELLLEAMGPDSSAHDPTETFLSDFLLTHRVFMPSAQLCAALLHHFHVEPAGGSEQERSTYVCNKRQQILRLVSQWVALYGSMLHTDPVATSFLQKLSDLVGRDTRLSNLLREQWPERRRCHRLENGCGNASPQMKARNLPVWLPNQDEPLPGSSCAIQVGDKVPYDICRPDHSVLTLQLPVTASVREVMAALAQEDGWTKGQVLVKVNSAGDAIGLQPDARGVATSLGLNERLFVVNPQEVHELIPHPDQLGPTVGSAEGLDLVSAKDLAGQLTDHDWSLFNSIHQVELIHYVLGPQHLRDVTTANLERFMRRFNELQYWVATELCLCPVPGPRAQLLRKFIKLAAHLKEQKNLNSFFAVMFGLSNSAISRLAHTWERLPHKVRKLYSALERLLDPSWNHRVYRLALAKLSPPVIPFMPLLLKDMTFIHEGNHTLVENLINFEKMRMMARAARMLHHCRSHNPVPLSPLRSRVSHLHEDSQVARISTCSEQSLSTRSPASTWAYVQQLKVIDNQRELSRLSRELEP
# Sequence of Glucocorticoid receptor (Homo sapiens) (P04150 whole entry, looked up): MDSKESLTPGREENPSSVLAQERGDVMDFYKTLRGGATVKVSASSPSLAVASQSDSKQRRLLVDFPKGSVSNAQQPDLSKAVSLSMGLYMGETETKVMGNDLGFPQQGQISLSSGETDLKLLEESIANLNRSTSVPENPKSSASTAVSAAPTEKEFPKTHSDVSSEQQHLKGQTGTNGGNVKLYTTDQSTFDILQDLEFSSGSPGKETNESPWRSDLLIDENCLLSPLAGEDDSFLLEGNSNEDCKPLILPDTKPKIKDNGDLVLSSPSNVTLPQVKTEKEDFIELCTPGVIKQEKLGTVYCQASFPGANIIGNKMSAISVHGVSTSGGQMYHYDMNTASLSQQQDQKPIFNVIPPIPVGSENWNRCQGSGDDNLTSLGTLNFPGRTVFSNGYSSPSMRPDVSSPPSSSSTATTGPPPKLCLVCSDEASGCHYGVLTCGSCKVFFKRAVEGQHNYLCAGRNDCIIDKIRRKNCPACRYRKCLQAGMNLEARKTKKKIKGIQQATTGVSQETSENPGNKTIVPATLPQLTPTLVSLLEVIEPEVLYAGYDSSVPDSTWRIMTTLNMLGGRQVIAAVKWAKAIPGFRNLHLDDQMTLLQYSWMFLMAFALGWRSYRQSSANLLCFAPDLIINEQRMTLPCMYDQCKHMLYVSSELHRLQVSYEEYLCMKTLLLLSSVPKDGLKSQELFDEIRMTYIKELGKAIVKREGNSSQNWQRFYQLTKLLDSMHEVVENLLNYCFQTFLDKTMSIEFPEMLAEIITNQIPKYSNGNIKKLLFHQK
compound,measurement,setting,value
NC(=O)c1c(NC(=O)c2ccccc2)sc2c1CCN(Cc1ccccc1)C2,Potency,[1],inactive
same,Potency,[2],112 µM (active)
same,Potency,[3],84.9 µM (active)
same,Potency,[4],inactive
same,Potency,[5],39.8 µM (active)
N#CC1=C(N)OC2=C(CC/C2=C\c2ccccc2)C1c1ccccc1 (stereo unspecified),Potency,[1],inactive
same,Potency,[2],112 µM (active)
same,Potency,[3],inactive
same,Potency,[4],inactive
same,Potency,[5],inactive
CC(C)CCn1c(Oc2ccccc2F)nc2c1c(=O)n(C)c(=O)n2C,Potency,[1],inactive
same,Potency,[2],inactive
same,Potency,[3],inactive
same,Potency,[4],inactive
same,Potency,[5],inactive
Cc1cc2nc3c(=O)[nH]c(=O)[nH]c3nc2c([N+](=O)[O-])c1N,Potency,[6],13 µM (active)
same,Potency,[1],inactive
same,Potency,[2],100 µM (active)
same,Potency,[3],inactive
same,Potency,[4],inactive
same,Potency,[5],56.2 µM (active)
O=[N+]([O-])c1ccc(N(c2ccccc2)c2ccccc2)cc1,Potency,[1],inactive
same,activation,[2],"3.9% [at 17.1 µM, percent relative to cAMP agonist control]"
same,Potency,[3],inactive
same,"activity change, negative = inhibition",[4],-24.8% [at 30.8 µM]
same,activation,[5],15.8% [at 30.8 µM]
Cc1ccc(S(=O)(=O)N2CCN(C(=O)c3ccc4c(c3)OCO4)CC2)cc1,Potency,[1],inactive
same,activation,[2],"0.378% [at 17.1 µM, percent relative to cAMP agonist control]"
same,Potency,[3],inactive
same,"activity change, negative = inhibition",[4],-2% [at 30.8 µM]
same,activation,[5],24.8% [at 30.8 µM]
CC(=O)Nc1sc2c(c1-c1nc3ccccc3s1)CN(C(C)C)CC2,Potency,[1],inactive
same,activation,[2],"18.6% [at 17.1 µM, percent relative to cAMP agonist control]"
same,Potency,[3],inactive
same,"activity change, negative = inhibition",[4],28.4% [at 30.8 µM]
same,Potency,[5],10 µM (active)
Nc1ccc2nc3c(=O)n(CCc4ccccc4)c(=O)[nH]c3nc2c1,Potency,[6],3.26 µM (active)
same,Potency,[1],inactive
same,Potency,[2],100 µM (active)
same,Potency,[3],42.6 µM (active)
same,Potency,[4],inactive
same,Potency,[5],70.8 µM (active)
O=c1oc2cc(O)ccc2cc1-c1nnc(Nc2ccccc2F)s1,Potency,[1],inactive
same,Potency,[2],14.1 µM (active)
same,Potency,[3],3.38 µM (active)
same,Potency,[4],inactive
same,Potency,[5],3.55 µM (active)
CCOC(=O)c1sc2nc3c(SCC(=O)O)cc(C(=O)c4cc(F)ccc4O)cn3c(=O)c2c1C,Potency,[1],9.53 µM (active)
same,Potency,[2],inactive
same,Potency,[3],inactive
same,Potency,[4],inactive
same,Potency,[5],inactive
COc1ccc(NC2c3ccccc3C(=O)N2c2ccccn2)cc1Cl (stereo unspecified),Potency,[1],inactive
same,Potency,[2],inactive
same,Potency,[3],inactive
same,Potency,[4],inactive
same,Potency,[5],inactive
CN1/C(=C/C=C(C#N)C#N)C(C)(C)c2ccccc21,Potency,[1],inactive
same,activation,[2],"-11.9% [at 17.1 µM, percent relative to cAMP agonist control]"
same,Potency,[3],inactive
same,"activity change, negative = inhibition",[4],214% [at 30.8 µM]
same,activation,[5],-347% [at 30.8 µM]
Cn1cc(/C=C2\SC(=S)N(NC(=O)c3ccccc3Cl)C2=O)c2ccccc21,Potency,[1],inactive
same,Potency,[2],100 µM (active)
same,Potency,[3],inactive
same,Potency,[4],inactive
same,Potency,[5],63.1 µM (active)
N=C1/C(=C/c2coc3ccccc3c2=O)C(=O)N=C2SC(c3ccco3)=NN12,Potency,[1],inactive
same,Potency,[2],inactive
same,Potency,[3],inactive
same,Potency,[4],inactive
same,Potency,[5],39.8 µM (active)
COc1ccc(CN(C)C(=O)CC(c2ccccc2)c2ccccc2)cc1,Potency,[1],inactive
same,Potency,[2],inactive
same,Potency,[3],inactive
same,Potency,[4],inactive
same,Potency,[5],inactive
COc1ccc(NC(=O)/C(C#N)=C\c2ccc(OCc3ccc(C(=O)O)cc3)c(OC)c2)cc1,Potency,[1],67.5 µM (active)
same,Potency,[2],inactive
same,Potency,[3],inactive
same,Potency,[4],inactive
same,Potency,[5],inactive
Cc1ccc2c(c1C)OC(=O)CC2c1ccccc1 (stereo unspecified),Potency,[1],inactive
same,Potency,[2],inactive
same,Potency,[3],inactive
same,Potency,[4],inactive
same,Potency,[5],inactive
N#CC(Sc1ccccn1)c1ccc(Cl)cc1Cl (stereo unspecified),Potency,[1],inactive
same,Potency,[2],inactive
same,Potency,[3],inactive
same,Potency,[4],inactive
same,Potency,[5],inactive
COc1ccc(O)c(C(=O)c2cc(SCC(=O)O)c3nc4sc5c(c4c(=O)n3c2)CCCC5)c1,Potency,[1],23.9 µM (active)
same,Potency,[2],inactive
same,Potency,[3],inactive
same,Potency,[4],inactive
same,Potency,[5],inactive
O=C(c1ccco1)N1CCN(c2cc(=O)n(C3CCCCC3)c(=O)[nH]2)CC1,Potency,[1],inactive
same,Potency,[2],inactive
same,Potency,[3],inactive
same,Potency,[4],inactive
same,Potency,[5],inactive
O=C(Cn1c(=O)n(-c2ccccc2)c(=O)c2c3c(sc21)CCC3)c1ccc(Br)cc1,Potency,[1],inactive
same,Potency,[2],inactive
same,Potency,[3],inactive
same,Potency,[4],inactive
same,Potency,[5],inactive
COc1cc(/C=C(\C#N)c2nc3ccccc3o2)ccc1O,Potency,[1],inactive
same,activation,[2],"7.08% [at 17.1 µM, percent relative to cAMP agonist control]"
same,Potency,[3],inactive
same,"activity change, negative = inhibition",[4],3.99% [at 30.8 µM]
same,activation,[5],23.5% [at 30.8 µM]
CCN(CC)c1ccc2cc(C(=O)Nc3ccccn3)c(=O)oc2c1,"activity change, negative = inhibition",[7],7.12% [at 17.2 µM]
same,Potency,[8],> 20.6 µM
same,Potency,[9],3.98 µM (active)
same,Potency,[1],inactive
same,Potency,[2],100 µM (active)
same,Potency,[3],inactive
same,Potency,[4],inactive
same,Potency,[5],inactive
O=C(c1ccccc1)c1ccc(O)cc1O,Potency,[6],5.8 µM (active)
same,Potency,[1],inactive
same,activation,[2],"17% [at 17.1 µM, percent relative to cAMP agonist control]"
same,Potency,[3],inactive
same,"activity change, negative = inhibition",[4],-16.9% [at 30.8 µM]
same,activation,[5],6.44% [at 30.8 µM]
CCN(CC)c1ccc2cc(-c3nc(-c4ccccc4)no3)c(=O)oc2c1,Potency,[1],inactive
same,Potency,[2],31.6 µM (active)
same,Potency,[3],6.01 µM (active)
same,Potency,[4],inactive
same,Potency,[5],56.2 µM (active)
CC1=Nc2ccccc2/C1=C\c1nc(-c2ccccc2)oc1O,Potency,[1],inactive
same,activation,[2],"7.61% [at 17.1 µM, percent relative to cAMP agonist control]"
same,Potency,[3],inactive
same,"activity change, negative = inhibition",[4],-10.6% [at 30.8 µM]
same,activation,[5],18.1% [at 30.8 µM]
COc1cc(/C=C2/C(=O)c3cccc([N+](=O)[O-])c3C2=O)c(Br)cc1O,Potency,[1],23.9 µM (active)
same,Potency,[2],inactive
same,outcome,[3],inactive; activator; fitted 0.0301 uM [at 12.7 µM]
same,Potency,[4],inactive
same,Potency,[5],31.6 µM (active)
Cc1[nH]c2ccccc2c1C(c1ccccc1)c1ccc(Cl)s1 (stereo unspecified),Potency,[1],inactive
same,Potency,[2],inactive
same,Potency,[3],inactive
same,Potency,[4],inactive
same,Potency,[5],inactive
O=C(Cn1ccc(=O)[nH]c1=O)c1ccc([N+](=O)[O-])o1,Potency,[1],inactive
same,activation,[2],"15.2% [at 17.1 µM, percent relative to cAMP agonist control]"
same,Potency,[3],inactive
same,"activity change, negative = inhibition",[4],-11.8% [at 30.8 µM]
same,activation,[5],18.6% [at 30.8 µM]

# Source: PubChem BioAssay (NCATS)
